Hits are enriched below; roughly 2% of the tested compounds scored in any of these assays.
CHO-K1 Ca ag = counter-screen for M1 agonists: effect in parental CHO-K1 cells | 360,000 tested, 0.48% active | Fluo-8 calcium fluorescence; scaled to maximal ATP response, vehicle zero | activation, % at 3 µM; in the data active means activation above about 15%;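 further: untransfected CHO-K1 host cells lacking M1 receptor as counterscreen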
CHO-K1 Ca antag = nonselective inhibitor or artifact in parental CHO-K1 cells; ATP-induced calcium, Fluo-8 fluorescence; inhibition, % at 3 µM; 360,000 tested, 0.6% active;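 active means inhibition above a per-plate cutoff, the plate's mean sample inhibition plus 3 SD, cut at about 24% in these data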
M4 ag = CHRM4 agonism in calcium assay; activation, % at 3 µM; CHO-K1 hM4/Gqi5, Fluo-8 calcium fluorescence; vehicle 0%, full acetylcholine response 100%; AID 624127; P08173; 360,000 tested, 0.14% active;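 active means activation above the run mean over all test wells plus 3 SD, cut at about 32% in these data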;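 further: peak over basal fluorescence ratio per well then scaled between controls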
Target sequence (P08173 whole entry, looked up): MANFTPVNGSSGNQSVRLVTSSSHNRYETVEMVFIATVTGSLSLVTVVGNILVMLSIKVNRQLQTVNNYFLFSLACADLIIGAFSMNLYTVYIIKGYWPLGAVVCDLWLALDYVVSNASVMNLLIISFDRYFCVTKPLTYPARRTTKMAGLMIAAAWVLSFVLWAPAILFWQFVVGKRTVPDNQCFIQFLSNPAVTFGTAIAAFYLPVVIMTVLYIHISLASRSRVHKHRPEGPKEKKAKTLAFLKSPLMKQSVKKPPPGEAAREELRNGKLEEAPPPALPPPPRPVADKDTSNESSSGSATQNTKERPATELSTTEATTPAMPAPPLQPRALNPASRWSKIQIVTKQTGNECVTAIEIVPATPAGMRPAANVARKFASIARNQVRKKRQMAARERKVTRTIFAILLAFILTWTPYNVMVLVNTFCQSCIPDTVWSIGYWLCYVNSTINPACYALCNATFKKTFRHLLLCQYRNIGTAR
CHRM4 PAM = positive allosteric modulators of human muscarinic M4 receptor | activation, % at 3 µM | P08173 | CHO-K1 hM4/Gqi5, Fluo-8 calcium fluorescence, ACh EC20; 0% = ACh EC20, 100% = maximal ACh | AID 624126 | 360,000 tested, 0.4% active;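 active means activation above its plate's cutoff, the mean activation of sample wells plus 3 SD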
M1 PAM parental = nonselective activator or artifact in parental CHO-K1 calcium assay. ATP EC20, Fluo-8 calcium fluorescence; 0% at ATP EC20, 100% at ATP max. activation, % at 3 µM. 360,000 tested, 0.02% active;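 active means activation above the run cutoff, the mean activation of all test compounds plus 3 SD, cut at about 40% in these data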;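 further: peak over basal fluorescence ratio in a 140 s read after ATP addition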
M4 antag = CHRM4 antagonism in calcium assay. 360,000 tested, 0.73% active. inhibition, % at 3 µM. P08173. CHO-hM4 cells, ACh EC80, Fluo-8 calcium fluorescence;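 active means inhibition above its plate's cutoff, the mean inhibition of sample wells plus 3 SD, cut at about 27% in these data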
Numbers stand for hits; - = inactive; . = no result given; ! = repeats disagree.

SMILES	CHO-K1 Ca ag	CHO-K1 Ca antag	M4 ag	CHRM4 PAM	M1 PAM parental	M4 antag
COc1ccc(CNc2nc3c(c(=O)[nH]c(=O)n3C)n2CCCc2ccccc2)cc1	-	-	-	-	-	-
COc1ccc(C(=O)Oc2ccc3ccc(=O)oc3c2)cc1	-	-	-	-	-	-
CN1CCC(=C2c3ccccc3Sc3ccccc32)CC1	-	-	-	-	-	99
CCc1cc(C(=O)Nc2ccccc2N2CCOCC2)sc1C	-	-	-	-	-	-
O=C(CN1CCN(C(c2ccccc2)c2ccccc2)CC1)NC(=O)NCc1ccco1	-	27	-	-	-	-
CCCNC(=O)N(C)C[C@H]1Oc2ncc(C#CCc3ccccc3)cc2C(=O)N([C@H](C)CO)C[C@H]1C	-	-	-	-	-	-
CC1CCCCN1C(=O)Cn1cc(C#N)c2ccccc21 (stereo not drawn)	-	-	-	-	-	-
O=C(CN1CCCCC1)Nc1nnc(-c2ccc([N+](=O)[O-])cc2)s1	-	28.6	-	-	-	-
CCC(C)NC(=O)c1cnn2c(C)c3c(nc12)CCCC3 (stereo not drawn)	-	-	-	39	-	-
Cc1noc(C)c1C(=O)Nc1nnc(-c2ccccc2)s1	-	-	-	-	-	-
O=S(=O)(c1ccc(F)cc1)N1CC2CCCN2c2ccc(C(F)(F)F)cc21 (stereo not drawn)	-	-	-	-	-	39
O=C(Nc1ccc(Cl)cc1)C(Cl)C(=O)c1ccccc1 (stereo not drawn)	-	-	-	-	-	26
COc1ccccc1NC(=O)CSc1nccc(=O)[nH]1	-	-	-	-	-	-
CS(=O)(=O)c1ccccc1C(=O)N1CCN(Cc2ccccc2)CC1	-	-	-	-	-	-
CC1CCc2nc3ccc(S(=O)(=O)N4CCC(C(=O)NC5CCCC5)CC4)cc3c(C(=O)O)c2C1 (stereo not drawn)	-	-	-	-	-	-
CCN(CCS(=O)(=O)c1ccc(Cl)cc1)Cc1nc2ccccc2c(=O)[nH]1	-	-	-	-	-	-
Cc1c(Cl)cccc1NC(=O)[C@@H](NC(=O)c1ccccc1Cl)C(C)C	-	24	-	-	-	-
CCOc1ccc(/C=C/[N+](=O)[O-])c2ccccc12	-	-	-	-	-	40
COc1ccccc1N1CCN(S(=O)(=O)CCNC(=O)/C=C/c2ccc3c(c2)OCO3)CC1	-	-	-	-	-	-
O=C(Cc1cc(=O)[nH][nH]1)N/N=C/c1c(Cl)cccc1Cl	-	-	-	-	-	-
CN1C(=O)c2ccc(C(=O)Nc3ccc4c(c3)OCO4)cc2C1=O	-	37	-	-	-	-
CCOc1ccc(NS(=O)(=O)c2ccc(C(=O)NCC3(N4CCCCC4)CCCCC3)cc2)cc1	-	-	-	-	-	-
COc1ccccc1NS(=O)(=O)c1cccc(NC(=O)NCCCl)c1	-	-	-	-	-	-
CCOc1ccccc1NC(=S)N1CCN(c2cccc(OC)c2)CC1	17	-	-	-	-	-
Cc1ccccc1NC(=O)CC(=O)Nc1ccccc1C	-	-	-	-	-	-
SMILES	CHO-K1 Ca ag	CHO-K1 Ca antag	M4 ag	CHRM4 PAM	M1 PAM parental	M4 antag
CCOc1ccc(-c2nnc(-c3ccncc3)o2)cc1	-	-	-	25	-	-
Cc1ccc2nc(NC(=O)C3CCN(S(=O)(=O)c4cc([N+](=O)[O-])ccc4Cl)CC3)sc2c1	-	25	-	-	-	-
CCC(C)N(CCNC(=O)CC1Oc2ccc(C)cc2NC1=O)C1CCCCC1 (stereo not drawn)	-	-	-	-	-	71
COc1cc(OC)c(-c2c3cc(O)c(=O)cc-3oc3cc(O)c(O)cc23)cc1OC	258	68	212	-	-	52
COC(=O)c1cccc(NC(=S)Nc2ccc(Cl)c(Cl)c2)c1	-	25.7	-	-	-	-
S=c1[nH]nc(-c2cccnc2)n1C1CCCCC1	-	-	-	25.8	-	-
Nc1nc2ccc(Cl)cc2cc1C(=O)NCCc1ccc(Cl)cc1Cl	.	.	-	-	.	-
O=C(N/N=C/c1ccccc1C(=O)O)C(=O)N1CCCCC1	18.7	-	-	-	-	-
COCc1c(C(=O)OCC(=O)N2c3ccccc3NC(=O)C2(C)C)oc2ccccc12	-	30.0	-	-	-	26.7
O=C1NC2c3ccccc3C(=O)N2c2c1cnn2-c1ccccc1 (stereo not drawn)	-	-	-	18	-	-
CCN(CC(=O)NCc1cccs1)C(=O)/C=C/c1cc(OC)ccc1OC	-	24.5	-	-	-	-
CCN(CC)C(=O)CSc1ncnc2c1nnn2-c1ccc(OC)cc1	-	-	-	-	-	-
COc1ccc(N(CC(=O)NCc2ccco2)S(=O)(=O)c2c(C)nn(C)c2C)cc1	-	-	-	-	-	-
O=C(Nc1ccc(F)cc1)C1CCCN1S(=O)(=O)c1ccc(Br)cc1 (stereo not drawn)	-	-	-	25	-	-
Cc1nc2ccccn2c1-c1csc(NCc2ccco2)n1	-	-	-	-	-	-
C[C@@H]1CN(C2CCN(Cc3nc(C(c4ccccc4)c4ccccc4)no3)CC2)C[C@H](C)O1	-	-	-	-	-	-
Cc1c(OCC(=O)NCCN2CCOCC2)ccc2c1oc(=O)c1ccccc12	17	-	-	-	-	-
CCC(=O)N1CCC1(C)C(=O)Nc1ncc(C)s1 (stereo not drawn)	-	-	-	19	-	-
COc1ccccc1OCc1ccc(C(=O)N2CCCCC2)o1	-	-	-	34	-	-
O=S(=O)(c1ccc(Br)cc1)c1nc(-c2ccco2)oc1NCC1CCCO1 (stereo not drawn)	-	-	-	-	-	-
O=C(Cc1cc(=O)[nH][nH]1)N/N=C/C(Cl)=C/c1ccccc1	-	-	-	35.1!	-	-
Nc1nc(Nc2ccccc2)nc(NCc2ccccc2)c1[N+](=O)[O-]	20.0	-	-	-	-	-
O=C(NCc1ccc(F)cc1)Nc1ccc(Cl)cc1	-	-	-	-	-	-
O=c1c2ccccc2ncn1-c1ccccc1[N+](=O)[O-]	-	-	-	-	-	-
NC1=NC(=O)CC(C(=O)NCc2ccccc2)S1 (stereo not drawn)	-	-	-	16	-	-
C=CCNC(=S)NNC(=O)c1ccc(C)c(Cl)c1	-	-	-	-	-	-
COc1ccc(CCN(Cc2cc3cccc(C)c3[nH]c2=O)C(=O)NC2CCCCC2)cc1OC	-	-	-	-	-	31.4
CC(=O)Nc1ccc2c3c(cccc13)CC2	-	-	-	-	-	-
O=C1c2ccccc2N2C(=O)c3ccccc3[C@H]2N1c1ccccc1	-	-	-	-	-	-
Cc1cc(NC(=O)c2cccnc2)ccc1NC(=O)c1cc2ccccc2o1	-	-	33	-	-	-
